An excerpt weighted towards active compounds, which were near 3% of everything screened.
CSC inhib: cancer stem cell viability inhibitors, primary screen, luminescence. inhibition, % at 7.5 µM. cancer stem cell-like cells viability. 1.1% of 300,000 active; in the data active means inhibition above about 75%; tested in HMLE shEcad cells
KLF5 inhibitor: KLF5 expression inhibitors, primary screen, DLD-1 cells, luminescence | inhibition, % at 5 µM | 0.23% of 290,000 active | DLD-1 KLF5 promoter-luciferase reporter;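 active means inhibition above a per-plate limit of that plate's mean compound inhibition plus 3 SD, cut at about 60% in these data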;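 further: 0% = DMSO wells and 100% = LY294002 at 200 µM; higher means less KLF5 promoter-driven luciferase light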
SKKanGAS inh: S. pyogenes SKKanGAS growth inhibitors in kanamycin, primary screen, streptokinase expression inhibitor project, SKKanGAS strain, BacTiter-Glo luminescence. 6 h. inhibition, % at 7.5 µM. 1.3% of 300,000 active. AID 1662, 2009;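 active means mean replicate score, as percent of positive control median, at least 50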;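 further: strain carries kanamycin resistance gene driven by streptokinase promoter and grows in 40 µg/ml kanamycin; loss of luminescence reflects streptokinase promoter inhibition or plain growth inhibition; 0% = median of DMSO wells and 100% = positive control at its reference dose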
IEC-6 tox: cytotoxicity in IEC-6 intestinal epithelial cells, primary screen, cytotoxicity control for KLF5 inhibitor project, cell-based, luminescence | IEC-6 cytotoxicity, luminescence viability | inhibition, % at 5 µM | 0.78% of 290,000 active; in the data active means inhibition above about 22%;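 further: 0% = plate median of test compound wells and 100% = cytotoxic reference compound wells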
aSyn UTR inh: MLPCN primary screen, SNCA 5' untranslated region; alpha-synuclein 5'UTR reporter, inhibitor activity; inhibition, % (tested at 7.5 µM); 0.82% of 300,000 active; AID 1813, 2009; in the data active means inhibition above about 60%;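 further: H4 neuroglioblastoma cells stably carrying SNCA 5'UTR luciferase fusion; 0% = DMSO wells and 100% = positive control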
Starred values were filed as active, the others as inactive; . = not tested or not shown.

SMILES | CSC inhib | KLF5 inhibitor | SKKanGAS inh | IEC-6 tox | aSyn UTR inh
CCOC(=O)C(C)Oc1cccc2c(=O)n(CC(=O)NCCc3ccccc3)ccc12 (centres undefined) | 12.5 | 5.8 | -0.2 | -1.0 | -17.0
CC(=C/c1ccc(C(C)C)cc1)/C=N/NC(=O)CSc1ccccn1 | -9.8 | -58.9 | 67.6* | -2.9 | -163.7
CN(C)CCOc1ccc(-c2c(-c3ccsc3)sc3ccccc23)cc1 | 103.8* | . | . | . | .
Cc1ccc(N(C)S(=O)(=O)c2ccc3c(c2)CC(C)N3C(=O)C2CC2)cc1 (centres undefined) | -2.3 | 4.9 | 101.9* | -6.9 | 21.5
CC(C)C[C@H](NC(=O)c1nc[nH]c1C(=O)NC(c1ccccc1)c1ccccc1)C(=O)OC(C)(C)C | 97.0* | 11.7 | 59.9* | 6.2 | 29.4
N#Cc1ccc(C(=O)Nc2nc(SCc3ccc(Cl)cc3)n[nH]2)cc1 | 25.5 | -21.5 | 86.8* | 5.2 | 4.1
CC(C)(C)c1ccc2c(c1)OC(C(=O)N/N=C/c1ccc([N+](=O)[O-])o1)CO2 (centres undefined) | 28.9 | -28.0 | 66.3* | -11.2 | -41.8
CNC(=O)c1nnsc1S(=O)(=O)c1ccc(Cl)cc1 | . | 16.5 | 1.1 | 47.6* | -26.4
COc1ccc(C(=O)NCCNc2nc3ccc(C)cc3cc2C#N)cc1OC | -4.0 | -57.8 | -9.9 | 0.1 | 22.1
Cc1ccc(NC(=O)c2ccc([N+](=O)[O-])s2)cc1S(=O)(=O)N1CCOCC1 | 25.4 | . | . | . | .
O=C(NC(CO)C(O)c1ccc([N+](=O)[O-])cc1)C(Cl)Cl (centres undefined) | -20.9 | 13.8 | 103.6* | 0.7 | -16.7
Cc1cc(C)nc(SCC(=O)c2ccc(O)c(O)c2)n1 | 12.8 | -29.4 | 1.3 | 4.8 | -22.7
CCc1ccc(OCC(=O)Nc2ccc(N3CCN(S(C)(=O)=O)CC3)cc2)cc1 | -3.3 | -6.6 | 4.8 | 0.0 | -1.7
COc1cccc(C(=O)Nc2sc3c(c2C(=O)O)CCCC3)c1 | 27.8 | 54.8 | 11.8 | -4.0 | 9.5
NS(=O)(=O)c1ccc(N/N=C/c2cn(-c3ccccc3)nc2-c2cccs2)c([N+](=O)[O-])c1 | 96.0* | -6.9 | 13.0 | -5.0 | -48.9
Cc1cccc(Nc2nnc(-c3ccc(N4CCOCC4)c([N+](=O)[O-])c3)c3ccccc23)c1 | 50.9 | -10.9 | 58.9* | 0.9 | 33.1
COc1cccc(/C=C/C(=O)OCC(=O)Nc2nnc(-c3ccccc3)o2)c1 | -3.3 | . | 62.6* | . | -3.3
Cc1sc2nc(CN3CCOCC3)nc(NS(=O)(=O)c3cc(Cl)ccc3Cl)c2c1C | -9.0 | . | . | . | .
Cc1nc2c(C(=O)NCCC(C)C)c[nH]n2c(=O)c1Cl | 17.9 | -11.5 | 7.8 | -4.9 | 8.0
CCOC(=O)c1sc(N2C(=O)C(O)=C(C(=O)c3ccc(C)o3)C2c2ccc(OC)c(OC)c2)nc1C (centres undefined) | -20.5 | -27.6 | 32.3 | -8.4 | 11.5
S=C(NCCSCc1ccc(Cl)cc1Cl)Nc1ccccc1 | 52.6 | -28.1 | 56.3* | 3.1 | 0.5
NC(N)=NN=C1c2ccccc2-c2ccccc21 | -10.5 | -7.8 | -4.7 | 8.6 | -3.3
CN1/C(=C\C(=O)COc2ccc3c(c2)OCO3)C(C)(C)c2ccccc21 | 111.6* | -9.2 | 14.0 | 0.3 | 2.2
C/C(N=Nc1nc2ccccc2s1)=N\Nc1ccccc1O | 84.7* | 5.2 | 26.9 | 10.5 | -0.8
COc1cc(/C=C/c2ccc3cccc(OC)c3n2)c(O)c([N+](=O)[O-])c1 | 2.2 | -11.7 | 2.3 | 1.4 | -30.6
SMILES | CSC inhib | KLF5 inhibitor | SKKanGAS inh | IEC-6 tox | aSyn UTR inh
O=S1(=O)CCC(NC(=S)N2CCOCC2)C1 (centres undefined) | -6.2 | -6.7 | 3.2 | 8.0 | 10.7
COC(=O)C1=NN(C(=O)c2cccc(Br)c2)C(O)(c2ccc(Cl)cc2)C1 (centres undefined) | 12.5 | -12.1 | 86.0* | 5.0 | 17.4
OCCCCNCc1ccc(OCc2ccc(Cl)cc2Cl)cc1 | 91.4* | -23.3 | 3.0 | 8.7 | -1.8
O=C(CN1CCCCCC1)Nc1ccccc1C(=O)Nc1ccccc1 | -14.9 | . | -1.8 | . | 14.5
C/C(N)=C(/C#N)C(=O)COC(=O)[C@@H](NC(=O)c1ccccc1Cl)C(C)C | -12.4 | -27.7 | 3.1 | -1.7 | 15.7
CCc1ccc(C2=NN(CCC(=O)NCc3cccs3)C(=O)CC2)cc1 | 8.4 | 1.7 | -13.5 | 1.5 | 12.4
Cc1ccc(-c2csc3ncnc(SCC(=O)Nc4nnc(C)s4)c23)cc1 | 18.0 | 8.3 | 12.6 | -0.4 | -12.4
Cc1cc(C)c2c(CN3CCCCC3)cc(=O)oc2c1 | -9.2 | -21.2 | 0.1 | 2.5 | -8.3
CC(c1ccccc1)n1cnc2ccccc2c1=O (centres undefined) | -13.9 | -22.6 | -1.1 | -3.7 | 11.6
C/C(=N\NC(=O)c1cc2ccccc2cc1O)c1ccc2c(c1)OCO2 | 28.8 | 6.4 | 80.9* | -5.9 | -14.3
CC(C)(C)OC(=O)[C@H](Cc1ccccc1)NC(=O)c1nc[nH]c1C(=O)N[C@@H](Cc1ccccc1)C(=O)OC(C)(C)C | -3.8 | . | 70.1* | . | 22.2
CC1CC1C(=O)N1CCN(S(=O)(=O)c2cc(C(F)(F)F)cc(C(F)(F)F)c2)CC1 (centres undefined) | 78.7* | . | . | . | .
Cc1ccccc1OCC(=O)OCC(=O)NC1CC1 | -14.2 | . | . | . | .
CC(C)C[C@H](NC(=O)c1[nH]cnc1C(=O)Nc1ccc(Cl)cc1)C(=O)OC(C)(C)C | . | . | 60.1* | . | 12.2
O=C(COc1ccc(F)cc1Cl)Nc1nc(-c2ccccn2)cs1 | 39.0 | . | 110.3* | . | 28.2
CCC1CCCCN1S(=O)(=O)c1ccc(NC(=O)C2CCCO2)cc1 (centres undefined) | -10.3 | -8.4 | 1.8 | 1.1 | -21.2
COc1cc(Cl)cc(/C=C/c2ccc3ccccc3n2)c1OC(C)=O | 0.6 | -46.1 | 32.7 | 0.7 | -126.7
COc1ccc(-c2nn(-c3ccccc3)cc2/C=N/N2C(=O)CSC2=S)cc1 | 108.4* | -36.2 | -8.7 | 0.4 | -83.2
COc1cccc(NC(=O)Nc2nc(SC)ns2)c1 | 17.2 | -159.1 | 48.8 | -2.5 | -151.1
O=C1c2cc(Br)ccc2N(Cc2ccc(Br)cc2)S(=O)(=O)C1c1cc(Cl)c(Cl)cc1[N+](=O)[O-] (centres undefined) | 108.4* | . | . | . | .
CCOC(=O)c1ccc(Nc2cc(C)nc(-c3ccccc3O)n2)cc1 | 43.1 | 7.1 | 6.5 | 5.8 | 40.2
COc1ccc(C2=NN(C(=O)c3ccco3)C(c3ccco3)C2)cc1OC (centres undefined) | 24.2 | -24.2 | -2.9 | 5.9 | 11.8
O=S1(=O)C=C(Sc2nc3ccccc3s2)c2ccccc21 | 141.2* | 18.6 | -11.0 | 72.5* | -13.7
CCOC(=O)c1c(CSC(=N)N)n(-c2ccc(C)cc2)c2cc(Br)c(OC(C)=O)cc12 | 114.0* | -33.5 | 4.8 | -2.9 | 54.7
CCC1CCC2(CC1)NC(=O)N(CC(=O)Nc1ccc(OC)c(Cl)c1)C2=O (centres undefined) | 8.8 | . | . | . | .
Cc1nn(CCc2nn[nH]n2)c2nc(-c3ccc(C4CCCCC4)cc3)cc(C(F)(F)F)c12 | 110.4* | 2.8 | 103.8* | -0.4 | -30.1

High-throughput results: PubChem BioAssay, several laboratories
